The record followed here is PubChem BioAssay (EPA / NIEHS).

Experiment [1] addresses Estrogen receptor (Homo sapiens) (UniProt P03372). The experiment is described as follows: OT_ERa_GFPERaERE_0120: Odyssey Thera (OT) 2-hour HeLa Transcription Induction Assay for Estrogen Receptor (AID 2283382; active = hit-call score of the fitted dose curve at least 0.9, where 1 is the maximum). In a few lines: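 Measures ESR1 pathway reporter gain-of-signal in HeLa cells after a 2-hour treatment, detected as fluorescent protein induction by microscopy, DMSO as baseline.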

In experiment [2] the target is Peroxisome proliferator-activated receptor gamma (Homo sapiens) (UniProt P37231). The experiment is described as follows: OT_PPARg_PPARgSRC1_0480: Odyssey Thera (OT) 8-hour Protein-Complementation Assay for Peroxisome Proliferator-activated Receptor Gamma / SRC-1 Co-activator (AID 2283387; active = hit-call score of the fitted dose curve at least 0.9, where 1 is the maximum;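 also: nuclear to cytoplasmic split Venus YFP fluorescence ratio reporting PPARg SRC-1 interaction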). In a few lines: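 HEK293T transiently transfected with PPARg and SRC-1 fused to Venus YFP fragments, compounds 8 h at 37C. Fixed, Draq5-stained cells imaged; nuclear/cytoplasmic 488 nm fluorescence ratio over at least 350 cells per image; gain fitted versus DMSO.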
Chain of Peroxisome proliferator-activated receptor gamma (Homo sapiens) (P37231 whole entry, looked up, the tested form may be a part): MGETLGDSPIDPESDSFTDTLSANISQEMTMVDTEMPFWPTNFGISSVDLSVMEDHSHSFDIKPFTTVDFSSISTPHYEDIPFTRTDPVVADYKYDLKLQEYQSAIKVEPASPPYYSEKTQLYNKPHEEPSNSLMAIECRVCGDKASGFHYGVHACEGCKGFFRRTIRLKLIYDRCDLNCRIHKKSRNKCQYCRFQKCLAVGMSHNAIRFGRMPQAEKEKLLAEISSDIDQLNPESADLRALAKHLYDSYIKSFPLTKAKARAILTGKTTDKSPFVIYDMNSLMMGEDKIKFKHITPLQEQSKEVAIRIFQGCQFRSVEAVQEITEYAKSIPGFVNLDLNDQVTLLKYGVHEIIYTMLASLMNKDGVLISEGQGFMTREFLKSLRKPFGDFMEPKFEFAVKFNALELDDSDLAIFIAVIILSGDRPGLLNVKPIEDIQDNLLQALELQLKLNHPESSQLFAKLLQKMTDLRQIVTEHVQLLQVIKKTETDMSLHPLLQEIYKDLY

The target is the same in experiment [3]. The experiment is described as follows: OT_PPARg_PPARgSRC1_1440: Odyssey Thera (OT) 24-hour Protein-Complementation Assay for Peroxisome Proliferator-activated Receptor Gamma/ SRC-1 Co-activator (AID 2283388; active = hit-call score of the fitted dose curve at least 0.9, where 1 is the maximum). The essentials: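 Protein-fragment complementation between PPARg and coactivator SRC-1 was measured by fluorescence imaging in transiently transfected HEK293T cells after 24 h treatment. Signal was quantified as N/C ratio in the 488 nm channel, with DMSO as negative control.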

Experiment [4] can be described thus: CEETOX_H295R_OHPREG: CeeTox H295R High-throughput Steroidogenesis Assay for OH-Pregnenolone (OHPREG) (AID 2283434). Particulars: actives raise or lower the signal. In a few lines:
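Human adrenal H295R cells were prestimulated 48 h with 10 uM forskolin, then exposed 48 h to chemical in 0.1% DMSO. Medium 17alpha-hydroxypregnenolone was quantified by HPLC-MS/MS after MTBE extraction; bidirectional fitting versus DMSO baseline.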

The nature of experiment [5]: CEETOX_H295R_OHPROG: CeeTox H295R High-throughput Steroidogenesis Assay for OH-Progesterone (OHPROG) (AID 2283435).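 As to AC50: 17alpha-hydroxyprogesterone secreted into medium measured by HPLC-MS/MS.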 Particulars: actives raise or lower the signal. In a few lines:
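Secreted 17alpha-hydroxyprogesterone is read by tandem MS from media of forskolin-primed H295R cells dosed with chemical for 48 h. Activity is fitted in both directions against DMSO baseline; cytotoxic concentrations are re-tested diluted.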

Experiment [6] can be described thus: CEETOX_H295R_ESTRADIOL: CeeTox H295R High-throughput Steroidogenesis Assay for Estradiol (AID 2283440).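 Also: estradiol secreted into medium quantified by LC-MS/MS after dansyl derivatisation.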 The conditions noted are these: actives raise or lower the signal. The essentials: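 Estradiol secreted into the medium was measured by tandem mass spectrometry after liquid-liquid extraction and dansylation. Human H295R cells had been forskolin-primed (10 uM, 48 h) before a 48 h chemical exposure with 0.1% DMSO.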

A short description of experiment [7]: CEETOX_H295R_ESTRONE: CeeTox H295R High-throughput Steroidogenesis Assay for Estrone (AID 2283441).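 Also: estrone secreted into medium measured by LC-MS/MS after dansyl derivatization.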 The conditions noted are these: actives raise or lower the signal. In a few lines:
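H295R cells; 48 h forskolin (10 uM) prestimulation; 48 h compound exposure, 0.1% DMSO final. Medium estrone: MTBE extraction, dansyl derivatization, HPLC-MS/MS. Bidirectional fit vs DMSO.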

Experiment [8] in a line: CEETOX_H295R_PROG: CeeTox H295R High-throughput Steroidogenesis Assay for Progesterone (PROG) (AID 2283442).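 As to AC50: human H295R adrenal cells primed with 10 µM forskolin before dosing; progesterone secreted into medium by H295R cells measured by HPLC-MS/MS.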 Particulars: actives raise or lower the signal. In a few lines:
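Steps: seed H295R cells and let them adhere overnight; prime 48 h with 10 uM forskolin; dose with compound in DMSO at 0.1% final for 48 h; extract medium steroids with MTBE; measure progesterone by LC-MS/MS. MTT viability was run in the same wells.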

Read-out in experiment [9]: Tumor necrosis factor receptor superfamily member 6 (Homo sapiens) (UniProt P25445)
The experiment can be described thus: LTEA_HepaRG_FAS: Life Technologies and Expression Analysis (LTEA) Assay for Fas cell surface death receptor (FAS) using HepaRG (AID 2283447). Particulars: mRNA level, 48 h; actives raise or lower the signal. The essentials:
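Differentiated human HepaRG cells, pre-cultured 48 h, were exposed in duplicate for 48 h to 8-point half-log concentrations (top 100 uM, 0.5% DMSO) in serum-free induction medium; FAS mRNA measured by qRT-PCR, normalized to ACTB/GAPDH/POLR2A, bidirectional fit versus DMSO.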

Read-out in experiment [10]: Fatty acid synthase (Homo sapiens) (UniProt P49327)
The experiment can be described thus: LTEA_HepaRG_FASN: Life Technologies and Expression Analysis (LTEA) Assay for Fatty Acid Synthase (FASN) using HepaRG (AID 2283448). Particulars: mRNA level, 48 h; actives raise or lower the signal. The essentials:
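Transcript-level assay: HepaRG liver cells are treated for 48 h across an eight-point range topping at 100 uM, and FASN mRNA, normalized to three housekeeping genes, is compared with DMSO controls in both directions.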

Read-out in experiment [11]: Cyclin D2 (CCND2), CCND2 (gene 894)
The experiment is described as follows: LTEA_HepaRG_CCND2: Life Technologies and Expression Analysis (LTEA) Assay for Cyclin D2 (CCND2) using HepaRG (AID 2283449).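 Also: CCND2 transcript measured by TaqMan qRT-PCR and normalised to three housekeeping genes.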 The conditions noted are these: mRNA level, 48 h; actives raise or lower the signal. In a few lines:
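Differentiated human HepaRG cells were exposed for 48 h in serum-free induction medium to eight half-log concentrations topping at 100 uM (0.5% DMSO vehicle). CCND2 mRNA was quantified by TaqMan qRT-PCR, normalised to ACTB, GAPDH and POLR2A, and fitted bidirectionally against DMSO.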

Read-out in experiment [12]: Cyclin Dependent Kinase Inhibitor 1A (CDKN1A), CDKN1A (gene 1026)
The experiment is described as follows: LTEA_HepaRG_CDKN1A: Life Technologies and Expression Analysis (LTEA) Assay for Cyclin Dependent Kinase Inhibitor 1A (CDKN1A) using HepaRG (AID 2283450). The conditions noted are these: mRNA level, 48 h; actives raise or lower the signal. In a few lines: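 Read-out is CDKN1A mRNA by TaqMan qRT-PCR, normalized to three housekeeping genes and fitted in both directions against the DMSO baseline. Human HepaRG cells were treated 48 h with test chemicals up to 100 uM in half-log steps, 0.5% DMSO.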

Read-out in experiment [13]: Cyclin D1 (CCND1), CCND1 (gene 595)
The experiment is described as follows: LTEA_HepaRG_CCND1: Life Technologies and Expression Analysis (LTEA) Assay for Cyclin D1 (CCND1) using HepaRG (AID 2283451).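 As to AC50: TaqMan qRT-PCR transcript level normalised to ACTB GAPDH and POLR2A housekeeping genes.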 The conditions noted are these: mRNA level, 48 h; actives raise or lower the signal. In a few lines:
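HepaRG plated 48 h, medium switched to serum-free induction medium, chemicals added in duplicate (top 100 uM, half-log steps, 0.5% DMSO) for 48 h, cells lysed, RNA measured by TaqMan qRT-PCR.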

The nature of experiment [14]: CEETOX_H295R_11DCORT: CeeTox H295R High-throughput Steroidogenesis Assay for 11-Deoxycortisol (11DCORT) (AID 2283432).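 As to AC50: 11-deoxycortisol secreted into the medium measured by LC-MS/MS.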 Particulars: actives raise or lower the signal. In a few lines: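 H295R cells prestimulated 48 h with 10 uM forskolin, then exposed 48 h to chemical in 0.1% DMSO. 11-Deoxycortisol in medium quantified by HPLC-MS/MS after MTBE extraction; bidirectional fit versus DMSO. MTT viability read in same wells.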

A short description of experiment [15]: CEETOX_H295R_CORTIC: CeeTox H295R High-throughput Steroidogenesis Assay for Corticosterone (CORTIC) (AID 2283437).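 Also: corticosterone secreted into medium quantified by mass spectrometry.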 Particulars: actives raise or lower the signal. In a few lines:
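H295R cells were prestimulated 48 h with 10 uM forskolin, then exposed 48 h to test chemical in 0.1% DMSO. Medium corticosterone was MTBE-extracted and quantified by HPLC-MS/MS; bidirectional fit versus DMSO baseline.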

The nature of experiment [16]: CEETOX_H295R_CORTISOL: CeeTox H295R High-throughput Steroidogenesis Assay for Cortisol (AID 2283438).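 Also: cortisol secreted into medium quantified by LC-MS/MS.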 Particulars: actives raise or lower the signal. In a few lines:
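Human adrenocortical H295R cells (passage ≤10) received test chemicals for 48 h after forskolin priming. Secreted cortisol was measured by LC-MS/MS.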

Experiment [17] in a line: CEETOX_H295R_DOC: CeeTox H295R High-throughput Steroidogenesis Assay for DOC (AID 2283439). The conditions noted are these: actives raise or lower the signal. The essentials:
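Secreted DOC was quantified from H295R media by HPLC-MS/MS after 48 h chemical exposure following 48 h forskolin (10 uM) prestimulation. Values were fitted in both directions relative to DMSO, the negative control and baseline.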

SMILES strings stand for the structures. Results filed as inconclusive are left out. The source made the active and inactive calls. The calls were made as follows, unless noted: active = hit-call score of the fitted dose curve at least 0.9, where 1 is the maximum; inactive = score below 0.9.

Chain of Estrogen receptor (Homo sapiens) (P03372 whole entry, looked up): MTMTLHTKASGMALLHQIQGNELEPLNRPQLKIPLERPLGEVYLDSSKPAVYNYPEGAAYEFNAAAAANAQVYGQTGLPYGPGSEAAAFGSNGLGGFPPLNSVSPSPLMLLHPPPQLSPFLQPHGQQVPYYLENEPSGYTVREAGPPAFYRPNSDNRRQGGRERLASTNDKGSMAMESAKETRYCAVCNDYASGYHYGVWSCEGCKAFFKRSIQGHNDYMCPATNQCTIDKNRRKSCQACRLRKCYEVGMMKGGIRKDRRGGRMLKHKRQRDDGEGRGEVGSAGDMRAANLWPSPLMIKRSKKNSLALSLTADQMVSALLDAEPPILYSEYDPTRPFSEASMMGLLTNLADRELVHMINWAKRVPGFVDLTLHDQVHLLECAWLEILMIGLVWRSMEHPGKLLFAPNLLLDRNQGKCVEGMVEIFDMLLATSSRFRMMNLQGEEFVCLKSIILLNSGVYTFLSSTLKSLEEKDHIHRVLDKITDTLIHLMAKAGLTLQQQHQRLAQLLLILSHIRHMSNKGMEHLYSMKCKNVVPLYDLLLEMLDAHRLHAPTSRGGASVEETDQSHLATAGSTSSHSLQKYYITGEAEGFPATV
Chain of Fatty acid synthase (Homo sapiens) (P49327 whole entry, looked up): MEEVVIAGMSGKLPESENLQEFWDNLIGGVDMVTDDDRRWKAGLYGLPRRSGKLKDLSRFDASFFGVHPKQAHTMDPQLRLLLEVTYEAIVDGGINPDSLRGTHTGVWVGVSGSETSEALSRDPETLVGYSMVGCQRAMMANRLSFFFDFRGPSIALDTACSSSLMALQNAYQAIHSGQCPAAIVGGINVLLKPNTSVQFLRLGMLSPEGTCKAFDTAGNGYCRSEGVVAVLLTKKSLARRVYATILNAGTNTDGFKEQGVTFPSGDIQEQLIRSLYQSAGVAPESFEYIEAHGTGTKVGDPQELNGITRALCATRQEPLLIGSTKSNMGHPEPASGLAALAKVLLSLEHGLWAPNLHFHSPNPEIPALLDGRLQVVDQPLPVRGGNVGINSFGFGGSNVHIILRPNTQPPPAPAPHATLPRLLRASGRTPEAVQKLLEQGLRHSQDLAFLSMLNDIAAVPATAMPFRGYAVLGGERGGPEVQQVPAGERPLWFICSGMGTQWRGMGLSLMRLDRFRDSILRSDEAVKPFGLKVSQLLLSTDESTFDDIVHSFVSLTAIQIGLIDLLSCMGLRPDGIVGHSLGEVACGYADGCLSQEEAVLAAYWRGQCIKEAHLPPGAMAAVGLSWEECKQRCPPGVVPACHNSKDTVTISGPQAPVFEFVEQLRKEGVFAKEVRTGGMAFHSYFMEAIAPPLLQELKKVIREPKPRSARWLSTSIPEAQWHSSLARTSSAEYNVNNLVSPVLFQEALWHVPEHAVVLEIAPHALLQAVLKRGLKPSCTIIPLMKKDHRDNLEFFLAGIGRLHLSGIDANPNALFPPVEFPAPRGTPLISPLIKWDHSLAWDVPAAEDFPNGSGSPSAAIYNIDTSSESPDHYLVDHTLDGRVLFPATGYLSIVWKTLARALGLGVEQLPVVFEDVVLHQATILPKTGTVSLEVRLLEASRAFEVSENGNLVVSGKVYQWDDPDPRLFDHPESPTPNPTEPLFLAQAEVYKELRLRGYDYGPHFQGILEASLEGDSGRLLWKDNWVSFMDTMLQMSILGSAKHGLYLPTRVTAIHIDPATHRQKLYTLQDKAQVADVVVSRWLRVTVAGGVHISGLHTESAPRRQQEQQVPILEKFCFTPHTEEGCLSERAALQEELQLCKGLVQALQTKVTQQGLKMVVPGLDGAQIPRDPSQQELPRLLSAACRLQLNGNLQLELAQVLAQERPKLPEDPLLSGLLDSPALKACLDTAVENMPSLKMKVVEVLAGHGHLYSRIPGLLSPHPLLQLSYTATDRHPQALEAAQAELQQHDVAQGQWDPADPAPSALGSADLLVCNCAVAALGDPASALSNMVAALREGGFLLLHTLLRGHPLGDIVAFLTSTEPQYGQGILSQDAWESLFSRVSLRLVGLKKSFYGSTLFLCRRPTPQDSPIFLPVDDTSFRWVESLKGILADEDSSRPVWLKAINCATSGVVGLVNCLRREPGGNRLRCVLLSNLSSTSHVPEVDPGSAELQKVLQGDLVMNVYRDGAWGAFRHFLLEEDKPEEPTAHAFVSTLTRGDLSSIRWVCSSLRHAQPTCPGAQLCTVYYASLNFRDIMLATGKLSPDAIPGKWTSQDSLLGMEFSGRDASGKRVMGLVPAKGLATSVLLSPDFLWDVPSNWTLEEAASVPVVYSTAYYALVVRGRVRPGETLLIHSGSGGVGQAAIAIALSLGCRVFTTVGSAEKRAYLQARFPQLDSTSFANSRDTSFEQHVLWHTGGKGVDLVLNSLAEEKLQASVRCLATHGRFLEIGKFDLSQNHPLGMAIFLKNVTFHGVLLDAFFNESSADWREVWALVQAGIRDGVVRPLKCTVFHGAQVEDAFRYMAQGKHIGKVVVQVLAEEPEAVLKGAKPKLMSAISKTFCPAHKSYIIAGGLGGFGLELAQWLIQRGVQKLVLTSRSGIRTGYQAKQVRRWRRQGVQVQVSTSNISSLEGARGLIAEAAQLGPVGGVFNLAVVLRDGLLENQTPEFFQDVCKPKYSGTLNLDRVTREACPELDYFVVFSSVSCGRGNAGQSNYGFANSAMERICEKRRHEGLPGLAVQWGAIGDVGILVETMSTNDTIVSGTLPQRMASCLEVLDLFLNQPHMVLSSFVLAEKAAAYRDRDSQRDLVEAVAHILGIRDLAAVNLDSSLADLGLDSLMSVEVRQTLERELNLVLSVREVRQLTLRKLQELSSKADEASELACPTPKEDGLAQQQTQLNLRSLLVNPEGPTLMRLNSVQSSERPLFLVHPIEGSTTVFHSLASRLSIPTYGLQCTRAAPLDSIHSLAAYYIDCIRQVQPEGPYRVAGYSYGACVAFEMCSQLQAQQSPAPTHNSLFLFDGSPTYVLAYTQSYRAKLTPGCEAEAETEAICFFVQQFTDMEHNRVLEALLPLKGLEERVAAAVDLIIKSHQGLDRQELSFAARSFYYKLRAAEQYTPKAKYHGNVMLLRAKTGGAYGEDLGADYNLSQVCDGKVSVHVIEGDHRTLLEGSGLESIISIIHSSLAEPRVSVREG

As to `CNC(=O)CSP(=S)(OC)OC`, the compound was called inactive in experiment [1], in experiment [2], in [3], in [4], in experiment [5] and in experiment [6]. Besides, the result in experiment [7], in [8], in [9], in [10], in [11] and in experiment [12] was inactive. Further, the compound was called inactive in [13].
Turning to `N#Cc1c(Cl)c(Cl)c(Cl)c(C#N)c1Cl`, the call in experiment [1], in [2], in experiment [3], in experiment [14], in experiment [4] and in experiment [5] was inactive. Further, the result in [15], in experiment [16], in experiment [17], in [6], in experiment [7] and in [8] was inactive. Besides, the result in experiment [9], in experiment [11] and in [12] was inactive. Besides, the figures for the AC50 in experiment [10] and in experiment [13] were 35.5 µM (active) and 13.5 µM (active), respectively.
As to `CCC(C)Nc1c([N+](=O)[O-])cc(C(C)(C)C)cc1[N+](=O)[O-]` (configuration not stated), the AC50 – broadly, the concentration at which the activity in the assay is half-maximal – in experiment [1] was 12.2 µM (active); in experiment [14], 74.6 µM (active); in experiment [4], 74.5 µM (active); in experiment [5] it was 71.7 µM (active); in experiment [16], 78.1 µM (active); in experiment [17], 87.1 µM (active). The half-maximal activity concentration (AC50) in experiment [8] is 88.3 µM (active). The compound was classed as inactive in experiment [2], in experiment [3], in experiment [15], in experiment [6], in experiment [7] and in [9]. Further, the result in experiment [10], in [11], in [12] and in [13] was inactive.
Turning to `O=C(NC(=O)c1c(F)cccc1F)Nc1ccc(OC(F)(F)C(F)OC(F)(F)F)c(Cl)c1` (configuration not stated), the result in [1], in experiment [2], in experiment [3], in [14], in experiment [4] and in experiment [5] was inactive. Further, the outcome in experiment [15], in experiment [16], in experiment [17], in [6], in experiment [7] and in experiment [8] was inactive. Besides, the compound was classed as inactive in experiment [9], in [11], in [12] and in experiment [13]. Besides, in [10], the half-maximal activity concentration (AC50) is 8.63 µM (active).
Take `N#CN`: the outcome in [1], in experiment [2], in experiment [3], in [9], in experiment [10] and in [11] was inactive. Besides, the call in experiment [12] and in experiment [13] was inactive.
